Hits are enriched below; roughly 2.2% of the tested compounds scored in any of these assays.
GLP1R cytotox: cytotoxic in the GLP-1 receptor inverse agonist counter-screen; AID 624418; HEK293 cAMP-luciferase reporter cells, luminescence, 24 h; Potency, µM (series often up to 38.3 µM), inactives show at the highest dose activity change, negative = inhibition, most hits filed as inhibitors; actives 0.13% (n = 410,000);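 note: loss of luciferase light is scored as toxicity; potency is the fitted concentration of half-maximal effect; % is set by controls: 0 for no effect and ±100 for the full control effect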
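Step one: seed cells (200 cells/uL, DMEM with 10% Nu serum, 1% pen-strep). Step two: 12-hour incubation at 37 deg C. Step three: pin 23 nL compound, incubate 24 hr. Step four: add luciferase reagent, read luminescence 12 min later.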
GLP1R inv ag: acts as inverse agonist at human GLP-1 receptor. P43220. HEK293 GLP-1R CRE-luciferase, luminescence, 24 h; GLP-1R form is constitutively active. Potency, µM (series often up to 38.3 µM), for the others: top-dose activity change, negative = inhibition, actives largely listed as inhibitors. actives 1.6% (n = 410,000). AID 624417; note: potency is the fitted concentration of half-maximal effect; % is set by controls: 0 for no effect and ±100 for the full control effect; nearly all actives have a fitted effect of over 55% in size
Target sequence (P43220 whole entry, looked up): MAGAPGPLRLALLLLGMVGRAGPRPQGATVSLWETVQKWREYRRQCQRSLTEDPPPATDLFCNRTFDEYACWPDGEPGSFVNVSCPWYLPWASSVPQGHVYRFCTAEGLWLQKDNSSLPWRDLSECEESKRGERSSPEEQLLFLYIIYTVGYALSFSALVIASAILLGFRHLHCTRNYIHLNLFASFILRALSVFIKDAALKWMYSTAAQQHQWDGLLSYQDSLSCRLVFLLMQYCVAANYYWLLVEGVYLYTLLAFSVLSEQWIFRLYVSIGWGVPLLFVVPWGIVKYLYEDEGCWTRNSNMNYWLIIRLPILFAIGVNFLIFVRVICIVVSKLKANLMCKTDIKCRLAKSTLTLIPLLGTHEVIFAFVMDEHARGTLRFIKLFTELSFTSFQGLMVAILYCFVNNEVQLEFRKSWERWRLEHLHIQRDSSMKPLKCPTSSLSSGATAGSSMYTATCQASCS
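Cells are plated, allowed 12 hours at 37 deg C, then treated with compounds for 24 hr before luciferase detection reagent is added and luminescence is read after 12 min at room temperature. The HEK293 line carries constitutively active GLP-1R with a cAMP-responsive reporter.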
uPA generation: inhibitors of cell surface uPA generation | cell surface uPA generation assay, qHTS | actives 0.31% (n = 330,000) | Potency, µM (titrated, usually from 38.3 µM), for the others: at the highest dose activity change, negative = inhibition, hits mostly inhibitors; active = well fitted inhibition curve with a large enough effect; inconclusive = small, poorly fitted or top-dose-only effect; inactive = no such curve, though single readings can be large or run the other way; tested in mouse RAW 264.7 cells; note: potency is the fitted concentration of half-maximal effect; % is set by controls: 0 for no effect and ±100 for the full control effect; nearly all actives have a fitted effect of over 55% in size
GLP1R ag: agonists of human GLP-1 receptor | P43220 | HEK293 GLP-1R CRE-luciferase, luminescence, 4-6 h; cells express a hypersensitive GLP-1R form | Potency, µM (highest dose often 45.6 µM), for the others: top-dose activation, usual class: activators | actives 0.007% (n = 380,000) | AID 624172; note: potency is the fitted concentration of half-maximal effect; % of control where 0% means no effect
CCT chaperon mod: changes cytosolic chaperonin activity | activity change, % (test concentration not listed), hits read low | actives 0.3% (n = 360,000) | purified chaperonin ATPase assay, HTRF ADP detection, 30 min; in the data active = activity change below about -30%; note: % is set by controls: 0 for no effect and ±100 for the full control effect
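We incubate TRiC, 40 or 20 nM final, with library compounds at 76 uM and 10 uM ATP for 30 min at 37 °C. ADP formed is detected with Transcreener HTRF reagents after 30 min at room temperature.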
Mm-Cpn inhibitor: inhibitors of Methanococcus maripaludis chaperonin TRiC (MmCpn) | purified Mm-Cpn ATPase, ADP Transcreener TR-FRET | Potency, µM (titrated, usually from 76.9 µM), without a hit: at the highest dose activity, negative = inhibition, usual class: inhibitors | actives 0.031% (n = 330,000) | AID 504842; note: potency is the fitted concentration of half-maximal effect; % is set by controls: 0 for no effect and ±100 for the full control effect; nearly all actives have a fitted effect of over 80% in size
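Inhibition of chaperonin ATP hydrolysis is measured as reduced ADP production, detected by competitive TR-FRET in which signal falls with ADP. Final enzyme 25 nM and ATP 10 uM, reacted 30 min at 37°C.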
Active calls of the source: *; ? = inconclusive; . = no result shown; ! = not confirmed by another sample. Unless noted, calls come from the whole dose curve; as a rule, active = well fitted curve in the direction sought with a large enough effect; inconclusive = small, poorly fitted or top-dose-only effect, or another doubt; inactive = no such curve, though single readings can be large; an effect the other way counts as inactive or inconclusive.

SMILES	GLP1R cytotox	GLP1R inv ag	uPA generation	GLP1R ag	CCT chaperon mod	Mm-Cpn inhibitor
CNCCC1Sc2ccccc2Oc2ccccc21 (stereo not drawn)	2.7%	10µM*	-1.4%	12.5%	0.8	1.6%
CCOC(=O)C1CCCN(C(=O)COc2ccc(C(=O)c3ccccc3)cc2)C1 (stereo not drawn)	-9.1%	1.58µM*	0.5%	9.0%	-3.0	-1.9%
Cn1c(/C=C/c2ccccc2)nc2ccccc21	-16.0%	4.47µM*	3.98µM*	1.8%	1.8	1.1%
COc1cccc(CNC(=O)c2cc(S(=O)(=O)N3CCCCC3)cn2C)c1	0.0%	?	.	6.3%	.	.
O=C(Nc1nc2c(s1)CCCC2)c1ccc(S(=O)(=O)N2CCCc3ccccc32)cc1	19.9%	3.98µM*	12.4%	-11.9%	-1.3	-9.6%
[2H]c1c([2H])c([2H])c2c([nH]c(=S)n2C2CCN(CCCC(=O)c3ccc(F)cc3)CC2)c1[2H]	.	.	.	11.5%	.	.
CC(C)(C)c1cc(OC(=O)C2CCCC2)ccc1O	1.9%	6.6%	3.2%	-9.0%	-5.6	1.6%
CCN(CC)c1ccc(/C=N/Nc2nc3ccccc3[nH]2)c(O)c1	?	?	0.2%	-18.6%	-31.0*	-3.0%
Cc1ccc(NS(=O)(=O)c2ccc(-n3cccn3)cc2)c(Br)c1	-2.7%	?	.	-0.2%	-3.0	.
COc1ccc(NC(=O)c2cc3c(s2)-c2c(C)cccc2OC3)c(OC)c1	18.1%	0.1%	.	.	.	.
CC(C)c1ccc(NC(=O)C(c2ccc3c(c2)OCO3)N2CCN(C(=O)c3ccco3)CC2)cc1 (stereo not drawn)	-28.6%	10µM*	-4.1%	0.6%	-1.2	0.7%
Cc1c(C(=O)NCCc2ccccc2)oc2ccccc12	-1.0%	?	-2.1%	11.9%	-1.4	0.6%
CCC(=O)Oc1ccc(C2Nc3ccccc3-c3nnc(SC)nc3O2)cc1 (stereo not drawn)	-3.8%	4.7%	.	.	.	.
Cc1cc(=O)[nH]c(SCC(=O)N2CCN(c3ccccc3)CC2)n1	4.9%	6.5%	.	.	.	.
COc1cccc(OC)c1C(=O)Nc1ccc2c(c1)N(S(=O)(=O)c1cccs1)CCC2	0.0%	-38.8%	-0.4%	8.6%	0.3	-2.6%
Cc1ccc(NC(=O)CSc2nnc(-c3cc4occc4n3C)n2-c2ccccc2C)c(C)c1	-0.8%	?	.	.	.	.
CCOc1cccc(C(=O)Nc2ccc(S(=O)(=O)N(Cc3ccccc3)c3ccccc3)cc2)c1	1.6%	3.16µM*	.	.	.	.
CCOC(=O)C1CCCN(C(=O)c2ccc(C(=O)c3ccccc3)cc2)C1 (stereo not drawn)	-4.0%	?	-7.7%	4.7%	-5.8	-3.5%
Cc1ccc(CSc2cn(CC(=O)N3CCCC3)c3ccccc23)cc1	0.7%	?	.	.	.	.
COCc1c(C(=O)N2CCN(Cc3c(F)cccc3Cl)CC2)oc2ccccc12	-2.4%	10µM*	4.2%	23.6%	-1.5	-0.8%
Cc1ccccc1-n1nc(CO)c(C(=O)NCC(c2ccccc2)c2ccccc2)n1	-3.9%	?	.	.	.	.
COC(=O)C1=C(C)NC(=O)CC1c1cccc(Cl)c1Cl (stereo not drawn)	1.9%	?	-1.6%	-4.3%	-30.5*	-0.5%
C=CCc1cc(OC)ccc1OCCOCCN1CCc2ccccc2C1	3.0%	10µM*	0.5%	18.1%	1.1	4.3%
CC(=O)N1CCCc2cc(S(=O)(=O)N(C)CC(=O)Nc3ccc(C(C)C)cc3)ccc21	-12.2%	?	.	.	.	.
Cc1ccc(OCC(=O)Nc2ccc(S(=O)(=O)N(C)C3CCN(C)CC3)cc2)c(C)c1	-16.3%	2.24µM*	-28.9%	11.7%	0.7	2.3%
SMILES	GLP1R cytotox	GLP1R inv ag	uPA generation	GLP1R ag	CCT chaperon mod	Mm-Cpn inhibitor
CCOC(=O)C1=C(CN2CCN(c3cc(C)ccc3C)CC2)NC(=O)NC1c1ccccc1 (stereo not drawn)	-13.5%	8.91µM*	.	-1.8%	.	.
O=C(Nc1cccc(C(F)(F)F)c1)c1cccnc1N1CCCC1	9.7%	11.2µM*	10.3%	15.6%	-0.8	-10.4%
CN1N=C2c3ccccc3CCCC2C1c1ccc(F)cc1 (stereo not drawn)	-26.0%	7.08µM*	3.8%	8.3%	1.9	-1.8%
NS(=O)(=O)c1ccc(NC(=O)Nc2ccc(C(F)(F)F)cc2)cc1	-11.5%	5.01µM*	-5.0%	4.9%	-2.0	2.0%
CC(C)N=C(NC#N)SCc1ccccc1F	3.9%	6.1%	.	-12.0%	0.6	-0.4%
Cc1nc(-c2cccc(-c3noc(C)n3)c2)no1	-2.6%	5.7%	.	-14.8%	-43.7*	2.2%
COc1ccc(OCc2cc(C(=O)NCCc3ccccc3)no2)c(Cl)c1	-23.5%	4.47µM*	?	10.0%	-3.3	2.7%
Cc1ccc(OCC(=O)Nc2ccc(S(=O)(=O)N3CCOCC3)cc2)c(C)c1	-9.2%	?	-4.8%	16.0%	-0.7	4.3%
COC(C/C=C/C(=O)COCc1ccccc1)OC	-0.5%	-2.6%	7.08µM*	-6.5%	-1.4	-2.5%
Cc1ccc(OCc2cc(C(=O)N3CCC(C(O)C(C)C)CC3)no2)cc1C (stereo not drawn)	-14.7%	11.2µM*	1.9%	8.6%	0.4	1.5%
NC(=O)C1CCN(C(=O)CN2C(=O)c3ccccc3S2(=O)=O)CC1	4.3%	0.0%	.	-2.4%	-41.5*	-1.2%
CC(=O)Nc1ccc(S(=O)(=O)NCC2CCC(C(=O)NCCCN(C)Cc3ccccc3)CC2)cc1 (stereo not drawn)	-1.2%	?	3.5%	-3.1%	3.7	-27.2%
Cc1ccc(Cl)cc1NC1=C/C(=N\S(=O)(=O)c2cccs2)c2ccccc2C1=O	?	1µM*!	-16.7%	-11.3%	-0.2	-5.9%
Cc1ccc(OC(=O)c2ccc3nc(C)sc3c2)cc1	8.9%	123.3%	-6.0%	8.5%	1.7	-18.4%
COc1cc2nc(N3CCNCC3)nc(N)c2cc1OC	?	-14.6%	-4.0%	-6.3%	0.6	-2.2%
Cc1ccc(Nc2nc(NCc3ccco3)c3ccccc3n2)cc1	?	2.51µM*	-12.6%	4.3%	-0.3	-0.3%
CCN(Cc1nc(-c2ccccc2)no1)C(=O)COc1cccc(OC)c1	13.9%	1.78µM*	1.7%	13.7%	-29.5	-0.7%

From PubChem BioAssay
